About 83,000 compounds went through this panel and 20% of them were active in at least one assay; those are over-represented in the sample as a whole.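 Testing used 96-well plates and a 48-hour single-concentration exposure. Example: -40 means 40% of the starting cells died.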 Activity calls are given as the source filed them. Rule for the calls: active = growth percent below 10; inactive = the rest.
Each compound was assayed on HL-60(TB) leukemia (assay: NCI-60 one-dose screen, 48 h (100 = growth as untreated, 0 = no growth, -100 = all killed)). Conditions: 10 µM unless noted.

Q: Which growth does the source give for `CCn1cc(C(=O)O)c(=O)c2cc(F)c(N3CCN(CC(=O)Nc4ccc(S(=O)(=O)Nc5nccc(C)n5)cc4)C(C)C3)c(F)c21` (stereo not given) here?
A: 115% (inactive)

Q: With `CNCc1cccc2c1OCCOCCN(C)C(=O)CN(C)S(=O)(=O)c1ccc(cc1)-c1cnc(N)c(n1)C(=O)N2` as the compound, how does the growth read?
A: -32.9% (active)

Q: Which growth does the source give for `C/C(=N\OC(=O)Nc1cccc(Cl)c1)c1ccccc1` here?
A: 110% (inactive)

Q: `CN(CCNc1ccc(C(=N)N)cc1)c1ccc(C(=N)N)cc1` was tested. Which growth did it give?
A: 91% (inactive)

Q: With `CCCCCCC(=O)Nc1ncc(Cc2ccc(C)cc2)s1` as the compound, how does the growth read?
A: -18.2% (active)

Q: With `O=C(Nc1ccc(-n2cc(-c3ccncc3)c(-c3ccc(O)c(Cl)c3)n2)cc1)c1ccc(Cl)c(C(F)(F)F)c1` as the compound, how does the growth read?
A: 10.9% (inactive)

Q: For `COC1(CC[C@@H](C)COC2OC(CO)C(O)C(O)C2O)O[C@H]2C[C@H]3[C@@H]4CC=C5C[C@@H](OC6OC(CO)C(OC7OC(C)C(O)C(O)C7O)C(O)C6OC6OC(C)C(O)C(O)C6O)CC[C@]5(C)[C@H]4CC[C@]3(C)[C@H]2[C@@H]1C` (stereo not given in full), which growth is on record?
A: 27.1% (inactive)

Q: For `CC[C@H](CC[C@@H](C)[C@H]1CC[C@H]2[C@@H]3CC[C@@H]4CC(=O)/C(=C\c5ccncc5)C[C@]4(C)[C@H]3CC[C@]12C)C(C)C`, which growth is on record?
A: 83.1% (inactive)

Q: With `O=C(Nc1cccc2[nH]c(C(F)(F)F)nc12)c1ccc(F)cc1` as the compound, how does the growth read?
A: 49.6% (inactive)

Q: Which growth does the source give for `COc1ccc(-c2nn(-c3cccc(NC(=O)Nc4ccccc4)c3)cc2-c2ccncc2)cc1Cl` here?
A: -10.6% (active)

Q: Which growth does the source give for `C#C[C@@]1(O)[C@@H](CO)O[C@@H](n2cc(Cl)c3c(N)ccnc32)[C@@H]1O` here?
A: -2.37% (active)

Q: With `N#Cc1c(-c2ccccc2)cc(-c2ccccc2)n(CCCCC(=O)O)c1=O` as the compound, how does the growth read?
A: 102% (inactive)

Q: Which growth does the source give for `Cc1c(N2CN3C[C@H](C)N4CN(c5c(C)n(C)n(-c6ccccc6)c5=O)CN5C[C@@H](C)N(C2)C3C54)c(=O)n(-c2ccccc2)n1C` (stereo not given in full) here?
A: -14.5% (active)

Q: `CCCCOc1ccc(NC(=O)n2nc(NC(C)=O)c3cc(NC(C)=O)ccc32)cc1` was tested. Which growth did it give?
A: 72.9% (inactive)

Q: For `Cc1nc(N)[nH]c(=O)c1C`, which growth is on record?
A: 218% (inactive)

Q: For `COc1ccc(CCO)cc1`, which growth is on record?
A: 64.3% (inactive)

Q: How did the growth turn out when `Cn1cc(-c2csc(-c3c[nH]c4ccc(F)cc34)n2)c2cnccc21` was run?
A: -59.4% (active)

Q: `COc1cc(-c2cc(/C=C/C(=O)c3ccc4c(c3)OCO4)[nH]n2)cc(OC)c1OC` was tested. Which growth did it give?
A: 91.3% (inactive)

Q: `Nc1ncnc2c1c(-c1ccc(Oc3ccccc3)cc1)nn2C[C@H]1SSC[C@H]1O` was tested. Which growth did it give?
A: -31.9% (active)

Q: How did the growth turn out when `COc1ccc(-c2cc(-c3cc(OC)c(OC)c(OC)c3)c(C#N)c(=O)n2CCCCC(=O)NO)cc1` was run?
A: 44% (inactive)

Q: `CCOC(=O)CC[C@H](NC(=O)c1ccc(N(C)Cc2cnc3nc(N)nc(N)c3n2)c2ccccc12)C(=O)OCC` was tested. Which growth did it give?
A: 20.7% (inactive)

Q: For `COc1ccc(-c2cc(=O)c3c(OC)c4ccoc4c(/C=C/C=O)c3o2)cc1`, which growth is on record?
A: -3.36% (active)

Q: For `CCc1c(C)[nH]c(=O)c(C(N)=O)c1C#N`, which growth is on record?
A: 102% (inactive)

Q: With `COc1ccc2c(c1)Oc1nc(N)c(C#N)c(N)c1C2Sc1ccc(O)cc1` (stereo not given) as the compound, how does the growth read?
A: 9.8% (active)

Q: Which growth does the source give for `N#CCc1cccc2ccccc12` here?
A: 90.6% (inactive)

Q: Which growth does the source give for `CN(C)C1CCC(NC2=CC(=O)C=CC2=O)CC1` (stereo not given) here?
A: 114% (inactive)

Q: Which growth does the source give for `O=c1oc2c(cc1-c1ccccc1)c(=O)[nH]c1ccccc12` here?
A: 98.1% (inactive)

Q: With `CC[C@H](C)[C@@H]1NC(=O)[C@H](Cc2ccc(O)cc2)N(C)C(=O)[C@H](Cc2ccccc2)NC(=O)CN(C)C(=O)[C@@H]2CCCN2C(=O)[C@@H](Cc2ccccc2)N(C)C(=O)[C@H](CC(C)C)NC1=O` as the compound, how does the growth read?
A: -24% (active)

Q: `Cc1cccc(N=NC(=S)NNc2cccc(C)c2)c1` was tested. Which growth did it give?
A: 101% (inactive)

Q: `CCN(CC)CC(C)Nc1ccc(C)c2sc3ccccc3c(=O)c12` (stereo not given) was tested. Which growth did it give?
A: 50.8% (inactive)

Q: For `CCCCC/C=C/C/C=C/CCCCCCCC1=NC(C)(C)CN1C(C)C`, which growth is on record?
A: 13.7% (inactive)

Q: How did the growth turn out when `NS(=O)(=O)c1ccc(N2N=C(c3ccc(-c4ccccc4)cc3)CC2c2ccc(Cl)cc2)cc1` (stereo not given) was run?
A: 86.5% (inactive)

Q: How did the growth turn out when `NNC(=O)CSc1nc2scc(-c3ccccc3)c2c(=O)n1-c1ccccc1` was run?
A: 84% (inactive)

Q: How did the growth turn out when `COc1cc(C(=O)N2N=C(c3ccc(S(C)(=O)=O)cc3)CC2c2ccco2)cc(OC)c1OC` (stereo not given) was run?
A: 90.3% (inactive)

Q: `C=C1CC2(OC1=O)C(=O)N(C)c1ccc(I)cc12` (stereo not given) was tested. Which growth did it give?
A: -56.5% (active)
